Our source for the binding signal values is article PMC7862700, “An all-to-all approach to the identification of sequence-specific readers for epigenetic DNA modifications on cytosine”.

What all share (test): DAPPL (digital affinity profiling via proximity ligation, sequencing); 10 mM Tris-HCl pH 7.5, 50 mM NaCl, 1 mM DTT, 4% glycerol, room temperature, 30 min; GST-TFs on glutathione beads, 16-mer random dsDNA library, 0.1% formaldehyde crosslink after washing; high values mean tight binding
Common to all, as to settings: protein: recombinant; tags: N-terminal GST; dsDNA, one strand shown

One test has as its target T1, FLI1 (Homo sapiens, UniProt Q01543 1-452).
T1 sequence: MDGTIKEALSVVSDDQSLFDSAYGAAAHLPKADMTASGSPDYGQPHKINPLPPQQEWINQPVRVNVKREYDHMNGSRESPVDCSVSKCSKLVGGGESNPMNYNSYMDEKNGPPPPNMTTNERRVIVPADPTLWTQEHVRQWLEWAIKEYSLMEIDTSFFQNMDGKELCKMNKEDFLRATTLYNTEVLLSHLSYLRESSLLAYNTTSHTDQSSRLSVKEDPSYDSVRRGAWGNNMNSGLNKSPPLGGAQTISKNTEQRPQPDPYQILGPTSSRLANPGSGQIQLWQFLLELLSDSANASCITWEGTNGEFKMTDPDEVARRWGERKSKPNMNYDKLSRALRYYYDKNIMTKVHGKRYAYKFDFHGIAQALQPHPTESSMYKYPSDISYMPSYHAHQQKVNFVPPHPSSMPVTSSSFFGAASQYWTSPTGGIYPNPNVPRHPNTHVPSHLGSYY
The method, boiled down: (§1)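 Pools were built from human transcription factors expressed in yeast as GST fusions, captured on glutathione beads and DNA-barcoded, along with a tag-only sample. Incubation with 200 nmole of a 16-mer random double-stranded DNA library lasted 30 min at room temperature in Tris/NaCl/DTT/glycerol buffer, and was followed by washing, 0.1% formaldehyde crosslinking, proximity ligation, PCR amplification and Illumina NextSeq500 sequencing. Binding signal is the quotient of each hexamer's read frequency for a factor and its frequency for the tag-only sample.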

Another test deals with T2, ELK1 (Homo sapiens, UniProt P19419 1-428).
T2 sequence: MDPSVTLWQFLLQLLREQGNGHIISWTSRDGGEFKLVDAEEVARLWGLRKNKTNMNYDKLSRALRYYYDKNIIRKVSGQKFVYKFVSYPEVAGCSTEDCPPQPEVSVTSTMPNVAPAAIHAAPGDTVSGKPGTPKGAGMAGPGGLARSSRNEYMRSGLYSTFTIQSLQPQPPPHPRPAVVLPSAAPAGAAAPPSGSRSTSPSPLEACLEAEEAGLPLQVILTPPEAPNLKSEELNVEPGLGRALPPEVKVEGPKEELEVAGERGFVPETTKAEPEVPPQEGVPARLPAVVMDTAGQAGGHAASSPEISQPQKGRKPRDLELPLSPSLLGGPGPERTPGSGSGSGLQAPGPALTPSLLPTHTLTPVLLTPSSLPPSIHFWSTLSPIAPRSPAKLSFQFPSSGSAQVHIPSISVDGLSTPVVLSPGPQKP
In outline: as §1

A further test concerns the target T3, GABPA (Homo sapiens, UniProt Q06546 1-454).
T3 sequence: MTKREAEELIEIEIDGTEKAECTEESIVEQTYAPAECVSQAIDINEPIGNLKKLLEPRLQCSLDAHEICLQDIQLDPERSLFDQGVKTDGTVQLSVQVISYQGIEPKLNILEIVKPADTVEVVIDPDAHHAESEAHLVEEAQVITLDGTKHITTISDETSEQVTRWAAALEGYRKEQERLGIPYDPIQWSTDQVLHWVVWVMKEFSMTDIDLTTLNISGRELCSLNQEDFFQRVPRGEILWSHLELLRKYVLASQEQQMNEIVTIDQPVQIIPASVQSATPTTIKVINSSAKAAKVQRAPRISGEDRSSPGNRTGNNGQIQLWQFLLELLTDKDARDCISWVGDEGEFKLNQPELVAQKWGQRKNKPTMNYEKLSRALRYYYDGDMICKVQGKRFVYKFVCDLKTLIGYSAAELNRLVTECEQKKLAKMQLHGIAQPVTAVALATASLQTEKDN
The method, boiled down: as §1

A further test deals with T4, ERG (Homo sapiens, UniProt P11308 1-479).
T4 sequence: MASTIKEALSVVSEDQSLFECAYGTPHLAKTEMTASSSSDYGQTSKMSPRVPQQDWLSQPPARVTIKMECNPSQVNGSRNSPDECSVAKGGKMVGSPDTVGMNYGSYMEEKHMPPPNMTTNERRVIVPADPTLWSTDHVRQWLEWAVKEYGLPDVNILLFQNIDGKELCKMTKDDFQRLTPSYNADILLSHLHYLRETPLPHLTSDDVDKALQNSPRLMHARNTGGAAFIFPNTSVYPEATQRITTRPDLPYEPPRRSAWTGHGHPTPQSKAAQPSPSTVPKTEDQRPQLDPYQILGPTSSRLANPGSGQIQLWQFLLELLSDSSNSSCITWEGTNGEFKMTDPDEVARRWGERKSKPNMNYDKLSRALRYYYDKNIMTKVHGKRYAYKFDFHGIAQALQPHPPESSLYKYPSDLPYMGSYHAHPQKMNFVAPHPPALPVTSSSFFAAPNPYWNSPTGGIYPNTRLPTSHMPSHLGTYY
In outline: as §1

A further test deals with ELF1 (Homo sapiens, UniProt P32519 1-619). The method, boiled down:
as §1

Another test deals with T5, EHF (Homo sapiens, UniProt Q9NZC4 1-300).
T5 sequence: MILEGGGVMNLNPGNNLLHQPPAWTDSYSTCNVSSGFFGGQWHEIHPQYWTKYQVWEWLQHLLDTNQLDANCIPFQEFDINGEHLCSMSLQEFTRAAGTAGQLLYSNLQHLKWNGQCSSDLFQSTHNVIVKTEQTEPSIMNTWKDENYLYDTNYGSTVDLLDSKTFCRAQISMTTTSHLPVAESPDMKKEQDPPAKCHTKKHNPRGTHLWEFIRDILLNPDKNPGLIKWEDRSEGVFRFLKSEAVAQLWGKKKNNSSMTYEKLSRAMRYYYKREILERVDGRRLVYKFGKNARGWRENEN
In outline: as §1

The next test has as its target SPI1 (Homo sapiens, UniProt P17947 1-270). The method, boiled down: as §1
The next test addresses SPIB (Homo sapiens, UniProt Q01892 1-262). The method, boiled down: as §1
The next test concerns the target T6, ELK3 (Homo sapiens, UniProt P41970 1-407).
T6 sequence: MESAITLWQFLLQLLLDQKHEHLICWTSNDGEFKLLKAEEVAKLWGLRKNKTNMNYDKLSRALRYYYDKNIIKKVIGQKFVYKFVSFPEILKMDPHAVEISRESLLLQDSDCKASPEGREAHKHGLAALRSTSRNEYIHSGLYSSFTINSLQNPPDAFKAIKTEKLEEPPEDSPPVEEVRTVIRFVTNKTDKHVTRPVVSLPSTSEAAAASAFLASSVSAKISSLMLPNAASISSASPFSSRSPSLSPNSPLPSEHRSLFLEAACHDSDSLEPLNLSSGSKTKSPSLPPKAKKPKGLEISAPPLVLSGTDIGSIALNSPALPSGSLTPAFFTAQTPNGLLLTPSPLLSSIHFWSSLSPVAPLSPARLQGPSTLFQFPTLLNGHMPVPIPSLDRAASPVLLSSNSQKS
The method, boiled down:
as §1

In a further test the target is T7, FEV (Homo sapiens, UniProt Q99581 1-238).
T7 sequence: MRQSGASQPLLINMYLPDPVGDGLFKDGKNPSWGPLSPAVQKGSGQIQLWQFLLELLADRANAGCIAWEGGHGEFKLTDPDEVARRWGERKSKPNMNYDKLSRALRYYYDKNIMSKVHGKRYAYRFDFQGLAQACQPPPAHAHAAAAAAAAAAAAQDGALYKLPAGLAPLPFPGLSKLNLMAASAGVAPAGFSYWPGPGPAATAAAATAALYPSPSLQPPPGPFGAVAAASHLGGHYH
In outline:
as §1

A further test deals with ETV5 (Homo sapiens, UniProt P41161 1-510). The method, boiled down: as §1
The target in the next test is ELF4 (Homo sapiens, UniProt Q99607 1-663). The method, boiled down:
as §1

A further test has as its target ETV1 (Homo sapiens, UniProt P50549 1-477). In outline: as §1
The target of a further test is T8, ERF (Homo sapiens, UniProt P50548 1-548).
T8 sequence: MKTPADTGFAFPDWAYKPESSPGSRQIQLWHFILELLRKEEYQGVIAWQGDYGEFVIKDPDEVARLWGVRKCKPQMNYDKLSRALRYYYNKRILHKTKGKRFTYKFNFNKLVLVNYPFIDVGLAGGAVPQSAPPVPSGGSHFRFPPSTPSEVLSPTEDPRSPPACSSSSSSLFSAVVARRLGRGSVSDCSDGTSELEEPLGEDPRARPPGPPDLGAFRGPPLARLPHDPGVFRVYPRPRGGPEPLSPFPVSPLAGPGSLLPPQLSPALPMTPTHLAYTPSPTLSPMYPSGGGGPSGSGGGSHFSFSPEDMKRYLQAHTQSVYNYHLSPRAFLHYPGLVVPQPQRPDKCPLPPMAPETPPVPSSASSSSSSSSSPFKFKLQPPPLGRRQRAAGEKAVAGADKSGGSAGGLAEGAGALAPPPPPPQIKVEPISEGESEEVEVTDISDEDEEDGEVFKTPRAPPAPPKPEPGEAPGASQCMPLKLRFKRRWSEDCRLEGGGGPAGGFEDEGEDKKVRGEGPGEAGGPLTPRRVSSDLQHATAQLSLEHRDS
In outline:
as §1

In a further test the target is T9, ETV3L (Homo sapiens, UniProt Q6ZN32 1-361).
T9 sequence: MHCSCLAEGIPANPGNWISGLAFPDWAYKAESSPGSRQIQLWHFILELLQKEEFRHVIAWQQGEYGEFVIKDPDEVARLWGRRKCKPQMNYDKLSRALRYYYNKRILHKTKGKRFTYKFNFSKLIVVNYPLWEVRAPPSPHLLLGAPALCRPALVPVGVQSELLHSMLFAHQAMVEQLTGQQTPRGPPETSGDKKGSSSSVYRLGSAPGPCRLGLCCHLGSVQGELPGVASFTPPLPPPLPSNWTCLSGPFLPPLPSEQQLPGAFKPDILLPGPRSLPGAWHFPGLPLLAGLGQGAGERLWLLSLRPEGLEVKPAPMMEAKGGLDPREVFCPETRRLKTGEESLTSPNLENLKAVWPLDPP
The method, boiled down: as §1

In another test the target is T10, ETS2 (Homo sapiens, UniProt P15036 1-469).
T10 sequence: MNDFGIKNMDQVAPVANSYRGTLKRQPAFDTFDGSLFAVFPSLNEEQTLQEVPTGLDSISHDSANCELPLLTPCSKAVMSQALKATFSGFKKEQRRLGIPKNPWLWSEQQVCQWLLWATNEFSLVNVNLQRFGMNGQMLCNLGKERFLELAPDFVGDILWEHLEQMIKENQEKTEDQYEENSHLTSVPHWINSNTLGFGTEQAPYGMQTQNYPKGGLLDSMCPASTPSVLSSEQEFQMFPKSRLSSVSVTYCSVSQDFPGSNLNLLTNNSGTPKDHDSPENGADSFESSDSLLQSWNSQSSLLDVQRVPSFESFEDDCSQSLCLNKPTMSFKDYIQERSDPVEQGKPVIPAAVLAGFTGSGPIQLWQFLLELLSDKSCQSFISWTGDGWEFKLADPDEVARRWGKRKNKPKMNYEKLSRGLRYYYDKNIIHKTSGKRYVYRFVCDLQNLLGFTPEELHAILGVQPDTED
The method, boiled down:
as §1

Another test has as its target T11, ELF5 (Homo sapiens, UniProt Q9UKW6-2 1-255).
T11 sequence: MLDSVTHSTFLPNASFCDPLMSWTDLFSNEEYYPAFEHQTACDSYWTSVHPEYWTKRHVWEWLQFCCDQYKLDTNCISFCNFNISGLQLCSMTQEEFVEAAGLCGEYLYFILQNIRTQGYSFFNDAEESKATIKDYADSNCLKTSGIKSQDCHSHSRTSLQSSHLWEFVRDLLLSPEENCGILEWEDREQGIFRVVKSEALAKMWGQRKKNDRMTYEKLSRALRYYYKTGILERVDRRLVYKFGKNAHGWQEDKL
In outline: as §1

In the next test the target is T12, ETV3 (Homo sapiens, UniProt P41162-2 1-143).
T12 sequence: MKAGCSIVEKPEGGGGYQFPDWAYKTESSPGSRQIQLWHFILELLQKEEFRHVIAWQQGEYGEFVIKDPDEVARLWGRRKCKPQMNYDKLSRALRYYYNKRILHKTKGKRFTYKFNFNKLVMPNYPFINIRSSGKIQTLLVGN
In outline:
as §1

In a further test the target is ETV6 (Homo sapiens, UniProt P41212 1-452). In outline:
as §1

Sequence of ELF1 (P32519 whole entry): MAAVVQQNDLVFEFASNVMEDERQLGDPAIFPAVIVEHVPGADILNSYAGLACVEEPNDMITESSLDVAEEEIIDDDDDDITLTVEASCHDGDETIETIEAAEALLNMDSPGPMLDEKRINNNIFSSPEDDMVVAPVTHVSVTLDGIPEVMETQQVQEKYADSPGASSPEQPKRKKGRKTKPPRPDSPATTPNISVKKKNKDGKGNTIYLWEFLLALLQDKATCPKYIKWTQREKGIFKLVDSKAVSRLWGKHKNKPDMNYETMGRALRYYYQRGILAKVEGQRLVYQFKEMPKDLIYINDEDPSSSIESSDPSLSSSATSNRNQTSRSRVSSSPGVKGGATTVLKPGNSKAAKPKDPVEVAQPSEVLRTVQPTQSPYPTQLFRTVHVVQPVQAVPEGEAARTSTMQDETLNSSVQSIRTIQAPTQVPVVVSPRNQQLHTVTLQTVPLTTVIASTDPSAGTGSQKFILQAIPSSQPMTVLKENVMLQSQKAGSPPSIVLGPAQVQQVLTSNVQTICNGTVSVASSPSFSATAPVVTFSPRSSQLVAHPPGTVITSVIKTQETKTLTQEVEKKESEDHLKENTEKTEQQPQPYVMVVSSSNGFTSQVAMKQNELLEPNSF
Sequence of ETV5 (P41161 whole entry): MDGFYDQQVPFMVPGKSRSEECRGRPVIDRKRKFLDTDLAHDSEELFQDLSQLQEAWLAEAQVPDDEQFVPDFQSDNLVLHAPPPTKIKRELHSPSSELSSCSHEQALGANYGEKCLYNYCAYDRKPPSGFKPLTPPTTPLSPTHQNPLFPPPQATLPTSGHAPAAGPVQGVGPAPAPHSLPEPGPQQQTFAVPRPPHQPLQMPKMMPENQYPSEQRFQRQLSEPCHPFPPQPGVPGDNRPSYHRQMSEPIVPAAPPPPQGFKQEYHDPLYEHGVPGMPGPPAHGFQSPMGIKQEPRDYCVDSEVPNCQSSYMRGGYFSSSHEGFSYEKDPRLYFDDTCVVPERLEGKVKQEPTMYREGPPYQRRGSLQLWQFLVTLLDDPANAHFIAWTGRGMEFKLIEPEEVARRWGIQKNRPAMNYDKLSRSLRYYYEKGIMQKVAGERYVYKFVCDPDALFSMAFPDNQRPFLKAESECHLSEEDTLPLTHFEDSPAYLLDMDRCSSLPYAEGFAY
Sequence of SPIB (Q01892 whole entry): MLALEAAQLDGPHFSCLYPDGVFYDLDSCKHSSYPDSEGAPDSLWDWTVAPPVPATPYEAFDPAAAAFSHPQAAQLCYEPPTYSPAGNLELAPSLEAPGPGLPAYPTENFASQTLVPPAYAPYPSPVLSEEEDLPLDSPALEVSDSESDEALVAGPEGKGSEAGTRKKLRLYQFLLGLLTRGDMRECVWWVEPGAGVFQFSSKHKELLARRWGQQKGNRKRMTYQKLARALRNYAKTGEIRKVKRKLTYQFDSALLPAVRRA
Sequence of ELF4 (Q99607 whole entry): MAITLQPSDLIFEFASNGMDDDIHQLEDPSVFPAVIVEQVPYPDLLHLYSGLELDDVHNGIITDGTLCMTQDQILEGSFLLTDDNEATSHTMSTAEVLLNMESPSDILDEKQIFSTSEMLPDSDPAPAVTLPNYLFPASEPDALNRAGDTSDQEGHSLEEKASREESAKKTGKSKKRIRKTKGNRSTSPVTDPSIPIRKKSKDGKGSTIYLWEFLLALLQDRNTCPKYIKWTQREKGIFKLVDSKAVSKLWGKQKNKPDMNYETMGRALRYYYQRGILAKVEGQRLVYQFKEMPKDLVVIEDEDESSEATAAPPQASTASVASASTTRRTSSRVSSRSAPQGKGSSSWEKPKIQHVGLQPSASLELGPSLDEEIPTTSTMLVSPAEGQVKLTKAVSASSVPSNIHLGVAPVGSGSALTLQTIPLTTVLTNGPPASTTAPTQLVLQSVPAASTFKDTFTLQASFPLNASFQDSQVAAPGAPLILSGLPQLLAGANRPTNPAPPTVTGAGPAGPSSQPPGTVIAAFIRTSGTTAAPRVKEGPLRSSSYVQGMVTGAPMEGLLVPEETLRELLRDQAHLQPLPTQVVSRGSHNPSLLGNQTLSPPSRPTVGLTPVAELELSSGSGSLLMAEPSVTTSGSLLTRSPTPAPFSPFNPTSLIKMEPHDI
Sequence of ETV1 (P50549 whole entry): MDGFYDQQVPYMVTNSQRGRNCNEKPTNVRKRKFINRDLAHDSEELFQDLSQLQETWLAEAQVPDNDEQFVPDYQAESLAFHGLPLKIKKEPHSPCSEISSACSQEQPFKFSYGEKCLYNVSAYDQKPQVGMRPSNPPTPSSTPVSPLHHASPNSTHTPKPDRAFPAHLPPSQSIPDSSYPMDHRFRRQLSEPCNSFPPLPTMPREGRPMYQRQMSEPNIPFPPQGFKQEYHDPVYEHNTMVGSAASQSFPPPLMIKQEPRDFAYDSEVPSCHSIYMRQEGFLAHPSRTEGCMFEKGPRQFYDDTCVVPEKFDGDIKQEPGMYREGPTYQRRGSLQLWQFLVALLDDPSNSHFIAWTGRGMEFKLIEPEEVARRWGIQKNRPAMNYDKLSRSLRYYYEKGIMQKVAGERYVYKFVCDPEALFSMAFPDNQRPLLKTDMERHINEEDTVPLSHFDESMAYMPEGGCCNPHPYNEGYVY
Sequence of ETV6 (P41212 whole entry): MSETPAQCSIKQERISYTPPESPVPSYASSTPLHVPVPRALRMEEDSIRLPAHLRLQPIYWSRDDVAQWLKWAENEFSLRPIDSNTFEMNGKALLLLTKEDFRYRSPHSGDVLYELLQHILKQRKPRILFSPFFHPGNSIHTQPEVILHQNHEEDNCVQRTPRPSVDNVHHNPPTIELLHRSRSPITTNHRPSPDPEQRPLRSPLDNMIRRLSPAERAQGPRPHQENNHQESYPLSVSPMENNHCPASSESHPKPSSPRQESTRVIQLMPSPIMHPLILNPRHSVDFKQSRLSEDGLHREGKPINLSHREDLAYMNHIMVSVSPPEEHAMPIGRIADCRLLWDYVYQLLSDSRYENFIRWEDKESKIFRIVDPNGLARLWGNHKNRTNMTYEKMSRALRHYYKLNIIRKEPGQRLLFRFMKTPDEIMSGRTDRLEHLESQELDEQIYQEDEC

Take ACCATT: the binding signal with FLI1 is 1.22 fold enrichment (6-mer frequency, TF over GST control); in the test with ELK1, 1.11 fold enrichment (6-mer frequency, TF over GST control); in the test with GABPA, 1.1 fold enrichment (6-mer frequency, TF over GST control); with ERG, 1.12 fold enrichment (6-mer frequency, TF over GST control); with ELF1, 1.1 fold enrichment (6-mer frequency, TF over GST control); with EHF, 1.11 fold enrichment (6-mer frequency, TF over GST control). Also, the binding signal with SPI1 is 1.16 fold enrichment (6-mer frequency, TF over GST control); with SPIB it was 1.11 fold enrichment (6-mer frequency, TF over GST control); with ELK3 it was 1.28 fold enrichment (6-mer frequency, TF over GST control); in the test with FEV it was 1.15 fold enrichment (6-mer frequency, TF over GST control); in the test with ETV5, 1.08 fold enrichment (6-mer frequency, TF over GST control); in the test with ELF4, 1.19 fold enrichment (6-mer frequency, TF over GST control). The binding signal with ETV1 is 1.14 fold enrichment (6-mer frequency, TF over GST control); in the test with ERF it was 1.03 fold enrichment (6-mer frequency, TF over GST control); with ETV3L it was 1.16 fold enrichment (6-mer frequency, TF over GST control); in the test with ETS2 it was 1.15 fold enrichment (6-mer frequency, TF over GST control); with ELF5, 1.15 fold enrichment (6-mer frequency, TF over GST control); in the test with ETV3, 1.1 fold enrichment (6-mer frequency, TF over GST control). Moreover, the binding signal in the test with ETV6 is 1.14 fold enrichment (6-mer frequency, TF over GST control).
